Screening results deposited in PubChem by National Center for Advancing Translational Sciences (NCATS).
Hits are enriched below; roughly 11% of the tested compounds scored in any of these assays.
G9a block: blocks human histone lysine methyltransferase G9a | G9a H3K9 monomethylation, AlphaScreen, 2 h | Potency, µM (top dose mostly 102 µM), for inactives: at the highest dose activity, negative = inhibition, hits mostly inhibitors | hit rate 8.8% among 350,000; note: % is set by controls: 0 for no effect and ±100 for the full control effect; nearly all actives have a fitted effect of over 75% in size
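Chemiluminescent proximity detection of H3K9 monomethylation, read after 10 min bead incubation in the dark. Reaction: 20 nM G9a, 500 nM biotin-H3K9 peptide, 20 uM SAM cofactor, 2 h, room temperature, following 15 min enzyme-compound preincubation.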
JMJD2A Tudor: JMJD2A Tudor domain (human) inhibition; AlphaScreen JMJD2A-Tudor / H3K4me3 peptide binding; O75164; hit rate 4.4% among 390,000; Potency, µM (top dose mostly 114 µM), for inactives: at the highest dose activity change, negative = inhibition, usual class: inhibitors; note: % is set by controls: 0 for no effect and ±100 for the full control effect; nearly all actives have a fitted effect of over 50% in size
Target sequence (O75164 whole entry, looked up, the tested form may be a part): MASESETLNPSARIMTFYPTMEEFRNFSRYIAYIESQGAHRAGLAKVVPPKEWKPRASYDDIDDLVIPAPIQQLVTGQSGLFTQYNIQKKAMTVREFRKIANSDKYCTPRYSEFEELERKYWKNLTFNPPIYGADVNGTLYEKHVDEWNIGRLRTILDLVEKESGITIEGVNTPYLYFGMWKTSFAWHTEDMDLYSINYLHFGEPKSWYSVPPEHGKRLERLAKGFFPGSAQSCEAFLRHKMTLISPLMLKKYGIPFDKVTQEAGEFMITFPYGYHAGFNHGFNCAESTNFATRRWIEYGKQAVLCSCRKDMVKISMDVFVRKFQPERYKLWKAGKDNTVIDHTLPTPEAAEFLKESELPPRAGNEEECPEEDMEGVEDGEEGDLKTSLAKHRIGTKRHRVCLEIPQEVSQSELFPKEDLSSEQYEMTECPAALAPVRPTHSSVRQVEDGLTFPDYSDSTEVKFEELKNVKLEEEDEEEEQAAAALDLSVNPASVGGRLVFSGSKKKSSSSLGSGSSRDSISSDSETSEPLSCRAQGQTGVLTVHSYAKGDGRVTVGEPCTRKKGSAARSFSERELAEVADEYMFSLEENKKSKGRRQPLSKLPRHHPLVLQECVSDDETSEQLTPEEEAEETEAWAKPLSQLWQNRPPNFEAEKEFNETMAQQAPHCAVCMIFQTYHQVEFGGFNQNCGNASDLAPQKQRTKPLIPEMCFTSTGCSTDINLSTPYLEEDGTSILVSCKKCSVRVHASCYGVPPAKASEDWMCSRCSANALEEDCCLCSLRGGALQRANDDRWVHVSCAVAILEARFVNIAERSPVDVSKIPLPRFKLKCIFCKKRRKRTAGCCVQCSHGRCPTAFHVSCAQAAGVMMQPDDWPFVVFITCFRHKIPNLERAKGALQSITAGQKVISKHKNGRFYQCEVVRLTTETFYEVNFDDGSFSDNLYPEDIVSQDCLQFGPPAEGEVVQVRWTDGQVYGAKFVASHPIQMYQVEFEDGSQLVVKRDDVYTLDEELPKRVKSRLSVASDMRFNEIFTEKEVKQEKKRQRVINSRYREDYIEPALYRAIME
L3MBTL1 inh: inhibitors of human L3MBTL1 | Q9Y468 | Potency, µM (titrated, usually from 57.1 µM), without a hit: at the top dose activity, negative = inhibition, hits mostly inhibitors | AID 485360 | AlphaScreen L3MBTL1–H3K9me1 peptide binding | hit rate 0.66% among 230,000; note: % is set by controls: 0 for no effect and ±100 for the full control effect; nearly all actives have a fitted effect of over 60% in size
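L3MBTL1 50 nM + b-AHA-H3(1-15)K9me1 75 nM, 30 min RT; compound added, 30 min RT; streptavidin donor/Ni-chelate acceptor beads 10 ug/mL each final, 30 min RT dark; AlphaScreen read.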
HP1b binding inh: blocks HP1-beta chromodomain binding to methylated histone tails; P83916; AlphaScreen HP1-beta / biotin-H3K9me3 peptide binding; Potency, µM (titrated, usually from 114 µM), without a hit: at the top dose activity change, negative = inhibition, actives largely listed as inhibitors; hit rate 0.56% among 390,000; note: nearly all actives have a fitted effect of over 70% in size
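Compound inhibition of the preformed complex between 50 nM HP1-beta and 50 nM biotinylated H3K9me3 peptide was read by AlphaScreen. Buffer was PBS pH 7.4 with 0.01% Tween-20. Incubations ran 30 min at room temperature, with 10 ug/mL donor/acceptor beads.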
BAZ2B inh: blocks human BAZ2B | AlphaScreen BAZ2B-H3K14Ac peptide displacement | hit rate 4.4% among 360,000 | AID 504333 | Potency, µM (titrated, usually from 114 µM), for inactives: at the top dose activity change, negative = inhibition, most hits filed as inhibitors; note: % is set by controls: 0 for no effect and ±100 for the full control effect; nearly all actives have a fitted effect of over 60% in size
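AlphaScreen luminescence quantifies BAZ2B engagement of H3K14Ac peptide; the protein and biotinylated peptide are both at 50 nM final, buffer PBS pH 7.4 with 0.01% Tween-20, all steps at room temperature.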
An asterisk follows results filed as active; ? = inconclusive; . = no result shown; ! = not confirmed by another sample; [ ] = dose if it differs, or a comment. Calls come from the whole dose curve; as a rule, active = well fitted inhibition curve with a large enough effect; inconclusive = small, poorly fitted or top-dose-only effect; inactive = no such curve, though single readings can be large or run the other way. Potency is the fitted concentration of half-maximal effect.

SMILES	G9a block	JMJD2A Tudor	L3MBTL1 inh	HP1b binding inh	BAZ2B inh
Clc1ccc2c(N3CCOCC3)ccnc2c1	8.5%	-6.8%	-1.7%	23.2%	4.0%
Cc1ccc(CNC(=O)Cn2c3ncccc3c(=O)n2-c2ccc(C)cc2)cc1	0.1%[59 µM]	2.6%	.	20.1%	-5.3%
COC(=O)CCC(NS(=O)(=O)OCC(Cl)(Cl)Cl)c1ccccc1 (centres undefined)	.	-25.0%	2.0%	41.9%	15.7%[57.1 µM]
O=C(CN1C(=O)NC2(CCCC2)C1=O)OCC(=O)c1cccc(Cl)c1	50.1µM*	-19.7%	7.4%	4.3%	12.0%
Cc1cccc(N=C/C(C(=O)C(F)(F)F)=C(\O)c2ccco2)c1	44.0%[59 µM]	-20.0%	10.8%	25.2%	4.8%
Cc1ccc(C2=NN(CC(=O)NCCc3ccccc3)C(=O)CC2)cc1	-9.7%[59 µM]	-20.8%	.	-9.4%	-10.1%
Cc1ccc(OC(=O)COc2ccccc2)c(-n2nc3ccccc3n2)c1	73.7%	54.9%	.	114.3%	56.2µM*
Cc1ccc(NC(=O)COc2coc(CN3CCc4ccccc4C3)cc2=O)c(C)c1	50.1µM*	-13.8%	6.5%	39.6%	-28.7%
Cc1ccc(SCCN2CCN(C)CC2)cc1	50.1µM*	-13.0%	-2.0%	15.3%	-25.1%
COc1ccc(OC)c(-c2cc(C(=O)N/N=C(\C)c3cccnc3)c3ccccc3n2)c1	.	-20.5%	.	30.4%	-12.3%
COc1cc(C(=O)Nc2ccc(C#N)cc2)c([N+](=O)[O-])cc1OC	-50.0%	-24.1%	.	18.8%	-0.9%
COc1ccc(C2CC(=O)Oc3c(C(CCN4CCN(c5ccccc5)CC4)c4ccc(N(C)C)cc4)c(OC)cc(OC)c32)cc1 (centres undefined)	?	5.01µM*	.	?	4.47µM*
CN(C)c1ccc(/C=C2\CCCCC2=O)cc1	50.1µM*	?	-7.2%	-9.2%	?
CCOc1ccccc1C(=O)N/N=C/c1cccc2cccnc12	43.5%[0.501 µM]	?	-4.6%	17.6%	44.7µM*
CCN1C(=NCCCCO)N[C@@H](c2cccc(C(F)(F)F)c2)C(C(=O)OC)=C1C	20.6%[12.7 µM]	?	14.4%	47.2%	?
Cn1c(=O)c2sccc2n2c(CCCC(=O)NCc3ccccc3)nnc12	-1.7%[59 µM]	-13.8%	.	6.3%	-0.7%
COc1ccc(CCn2c(=N)c(C(=O)N3CCN(C)CC3)cc3c(=O)n4ccccc4nc32)cc1	39.8µM*	-22.9%	-0.8%	7.2%	-9.0%
Cc1cc(O)c(C=Nc2ccc(Cl)cn2)c(=O)o1	-34.1%[12.7 µM]	31.6µM*	.	7.1%	?
COc1ccc(-c2nnc(SCc3cccc(C)c3)n2N)cc1	15.7%[59 µM]	16.8%	-0.2%	18.2%	2.3%
CCOC(=O)c1cc2c(=O)n3ccccc3nc2n(CCCOC)c1=NC(=O)c1c(-c2ccccc2Cl)noc1C	-5.3%[59 µM]	-7.8%	.	26.8%	12.9%
CCN1CCN(Cc2oc(CO)cc(=O)c2O)CC1	1.78µM*	12.6µM*	.	12.7%	50.1µM*
CCOC(=O)c1nnc2cc(C)nn2c1C	20.4%[59 µM]	-1.9%	4.1%	36.7%	1.1%
Cc1ccc(-c2cccc(CN3CCN(C(C)C)C(CCO)C3)c2)o1 (centres undefined)	44.7µM*	-24.1%	-13.2%	19.9%	-31.6%
O=c1cc(CN2CCN(Cc3ccccc3)CC2)c2cc3c(cc2o1)CCC3	?	-5.4%	.	10.7%	-32.9%
CN(C(=O)CSc1nc2ccccc2n1CC(=O)N(C)c1ccc(F)cc1)c1ccccc1	-21.1%[12.7 µM]	-16.9%	.	29.5%	-13.1%
SMILES	G9a block	JMJD2A Tudor	L3MBTL1 inh	HP1b binding inh	BAZ2B inh
Cc1ccc(S(=O)(=O)NCC(=O)NCC(=O)N(C)Cc2ccc3ccccc3c2)cc1C	-32.1%	-26.0%	.	16.6%	?
CCOC(=O)CSC1=C(C#N)C(=O)NC(c2ccc(OC)cc2)S1 (centres undefined)	?	25.1µM*	.	8.8%	50.1µM*
CCOC(=O)c1cc2c(=O)n3ccccc3nc2n(Cc2ccco2)c1=NC(=O)c1ccc(C)c(C)c1	-2.7%[59 µM]	6.5%	.	24.7%	3.0%
COc1ccc(CCNc2nc(=S)[nH]c3cc(OC)c(OC)cc23)cc1OC	?	?	.	24.8%	-0.9%
COC(=O)c1ccc(OCC2c3cc(OC)c(OC)cc3CCN2C(=O)c2ccco2)cc1 (centres undefined)	50.1µM*	?	-10.3%	-15.0%	?
Cc1ccn(-c2cc(O)c(-n3ccc(C)n3)cc2O)n1	3.55µM*	?	-3.2%	?	-2.4%
COc1ccc(C(=O)OCc2cc(=O)n3nc(C4CC4)sc3n2)cc1OC	42.1%[59 µM]	-6.7%	.	-0.9%	6.1%
CCCC12CN3CC(C)(CN(C1)C3c1ccc(OCc3ccccc3)cc1)C2=O (centres undefined)	-26.8%[59 µM]	0.3%	.	34.8%	-0.9%
COCCN=c1scc(-c2cccs2)n1/N=C/c1ccc(O)c(O)c1O	5.62µM*	8.91µM*	?	?	35.5µM*
Cc1ccc(N2CCN(C(=O)C3CCN(S(=O)(=O)c4ccc5c(c4)oc(=O)n5C)CC3)CC2C)cc1 (centres undefined)	-36.8%[59 µM]	-15.2%	.	12.2%	-15.6%
COC(=O)c1ccc2c(c1)N(CC(=O)Nc1cccc(Cl)c1C)C(=O)c1ccccc1S2	2.2%[59 µM]	-5.4%	.	23.8%[57 µM]	-2.2%
COc1ccc(-c2cc(=O)c3c(O)cc(OC4OC(COC5OC(C)C(O)C(O)C5O)C(O)C(O)C4O)cc3o2)cc1O (centres undefined)	1.8%[12.7 µM]	-16.3%	-13.6%	14.8%	-20.9%
CCC1Oc2ccc(C)cc2N(CC(=O)NCc2ccc(F)cc2)C1=O (centres undefined)	2.9%[59 µM]	-8.3%	.	24.2%	-0.1%
CC1CCN(C(=O)C2CCN(CC(C)c3ccccc3)CC2)CC1 (centres undefined)	?	?	0.5%	?	58.5%
C/C(=N\Nc1ccccn1)c1ccc(S(=O)(=O)NCc2ccco2)cc1	-14.0%[59 µM]	-30.1%[57.1 µM]	-18.6%	?	50.1µM*
COc1ccc(CNC(=O)Cc2c(C(=O)O)c(C)cn2C)cc1	4.5%[59 µM]	-8.0%	.	25.5%	-16.9%
Cc1nc(S(=O)(=O)N2CCOCC2)c(C#N)c(C)c1Cl	80.5%[59 µM]	79.4µM*	-0.3%	1.8%	-24.6%
COc1ccccc1C(=O)NCCCNC(=O)c1cccnc1	11.9%	-6.8%	.	28.6%	5.3%
C/C(=N/NC(N)=S)c1ccc(Br)s1	15.8µM*	-35.0%	-6.9%	11.7%	-17.0%
COc1ccc2c(c1)CC/C2=N\OC(=O)c1ccccc1OC	-8.5%	-14.4%	-7.6%[11.4 µM]	30.9%	-23.6%
CCc1ccc2oc(C(=O)Nc3ccccc3OC)cc(=O)c2c1	3.9%[59 µM]	-12.8%	.	6.0%	-1.5%
c1ccc(-c2cn3nc4c(nc3n2)CCCC4)cc1	50.1µM*	17.2%	.	67.4%	6.4%
O=C(c1ccc(C(=O)N2CCN(c3ccccc3F)CC2)nc1)N1CCN(c2ccccc2F)CC1	?	79.4µM*	5.2%	9.8%	-15.9%
